Measured values reported in ChEMBL document CHEMBL1961873, “Compounds: GSK PKIS; Assays: Nanosyn kinase panel” (2012).

What was measured:
[1] = target: Protein kinase C gamma type (Homo sapiens) (UniProt P05129); details: at 1 µM;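 further: each value is an averaged percent inhibition of the enzyme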
[2] = target: T1, Protein kinase C iota type (Homo sapiens) (UniProt P41743); details: at 0.1 µM
T1 sequence (whole entry): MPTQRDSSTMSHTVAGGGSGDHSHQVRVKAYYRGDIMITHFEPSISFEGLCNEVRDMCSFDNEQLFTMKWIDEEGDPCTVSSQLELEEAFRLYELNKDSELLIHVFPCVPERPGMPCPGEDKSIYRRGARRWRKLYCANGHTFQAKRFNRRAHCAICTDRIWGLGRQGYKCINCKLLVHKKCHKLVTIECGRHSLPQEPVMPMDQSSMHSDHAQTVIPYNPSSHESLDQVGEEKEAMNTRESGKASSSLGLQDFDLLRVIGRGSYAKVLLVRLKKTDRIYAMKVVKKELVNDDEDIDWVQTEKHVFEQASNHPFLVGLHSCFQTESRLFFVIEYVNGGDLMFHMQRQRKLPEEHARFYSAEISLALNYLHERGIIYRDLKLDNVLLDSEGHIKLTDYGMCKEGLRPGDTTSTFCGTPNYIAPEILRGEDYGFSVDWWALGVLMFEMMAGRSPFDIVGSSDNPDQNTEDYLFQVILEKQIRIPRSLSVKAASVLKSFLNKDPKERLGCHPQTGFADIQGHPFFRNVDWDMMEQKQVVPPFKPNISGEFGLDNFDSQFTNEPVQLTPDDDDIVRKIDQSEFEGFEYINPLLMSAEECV

[3] = target: T1, Protein kinase C iota type (Homo sapiens); details: at 1 µM
[4] = target: Protein kinase C theta type (Homo sapiens) (UniProt Q04759); details: at 0.1 µM
[5] = target: Protein kinase C theta type (Homo sapiens) (UniProt Q04759); details: at 1 µM
[6] = target: Protein kinase C beta type (Homo sapiens) (UniProt P05771); details: at 0.1 µM
[7] = target: Protein kinase C beta type (Homo sapiens) (UniProt P05771); details: at 1 µM
[8] = target: T2, Serine/threonine-protein kinase D1 (Homo sapiens) (UniProt Q15139); details: at 0.1 µM
T2 sequence (whole entry): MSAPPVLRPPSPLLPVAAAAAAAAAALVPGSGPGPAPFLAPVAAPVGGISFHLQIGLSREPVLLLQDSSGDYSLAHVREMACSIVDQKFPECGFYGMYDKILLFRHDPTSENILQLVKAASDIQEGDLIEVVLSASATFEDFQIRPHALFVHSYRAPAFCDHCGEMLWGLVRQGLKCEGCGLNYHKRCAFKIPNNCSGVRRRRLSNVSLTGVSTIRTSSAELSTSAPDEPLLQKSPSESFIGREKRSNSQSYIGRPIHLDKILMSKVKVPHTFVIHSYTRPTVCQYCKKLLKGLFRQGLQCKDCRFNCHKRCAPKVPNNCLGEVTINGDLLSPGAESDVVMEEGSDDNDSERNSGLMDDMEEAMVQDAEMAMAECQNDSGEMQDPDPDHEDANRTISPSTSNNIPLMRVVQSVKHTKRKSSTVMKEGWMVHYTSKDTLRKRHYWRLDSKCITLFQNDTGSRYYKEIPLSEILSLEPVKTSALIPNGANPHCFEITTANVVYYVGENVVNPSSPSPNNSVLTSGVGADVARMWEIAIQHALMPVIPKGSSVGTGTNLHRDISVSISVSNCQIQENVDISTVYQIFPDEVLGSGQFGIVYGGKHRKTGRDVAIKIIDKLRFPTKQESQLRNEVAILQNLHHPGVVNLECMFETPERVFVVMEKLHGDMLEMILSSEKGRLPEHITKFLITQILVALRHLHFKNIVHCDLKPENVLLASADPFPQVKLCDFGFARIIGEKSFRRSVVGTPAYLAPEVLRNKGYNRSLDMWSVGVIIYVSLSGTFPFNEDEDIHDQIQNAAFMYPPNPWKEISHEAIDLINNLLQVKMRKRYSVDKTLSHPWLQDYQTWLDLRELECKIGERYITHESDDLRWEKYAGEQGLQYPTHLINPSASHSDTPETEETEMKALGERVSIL

[9] = target: T2, Serine/threonine-protein kinase D1 (Homo sapiens); details: at 1 µM
[10] = target: T3, Serine/threonine-protein kinase D2 (Homo sapiens) (UniProt Q9BZL6); details: at 0.1 µM
T3 sequence (whole entry): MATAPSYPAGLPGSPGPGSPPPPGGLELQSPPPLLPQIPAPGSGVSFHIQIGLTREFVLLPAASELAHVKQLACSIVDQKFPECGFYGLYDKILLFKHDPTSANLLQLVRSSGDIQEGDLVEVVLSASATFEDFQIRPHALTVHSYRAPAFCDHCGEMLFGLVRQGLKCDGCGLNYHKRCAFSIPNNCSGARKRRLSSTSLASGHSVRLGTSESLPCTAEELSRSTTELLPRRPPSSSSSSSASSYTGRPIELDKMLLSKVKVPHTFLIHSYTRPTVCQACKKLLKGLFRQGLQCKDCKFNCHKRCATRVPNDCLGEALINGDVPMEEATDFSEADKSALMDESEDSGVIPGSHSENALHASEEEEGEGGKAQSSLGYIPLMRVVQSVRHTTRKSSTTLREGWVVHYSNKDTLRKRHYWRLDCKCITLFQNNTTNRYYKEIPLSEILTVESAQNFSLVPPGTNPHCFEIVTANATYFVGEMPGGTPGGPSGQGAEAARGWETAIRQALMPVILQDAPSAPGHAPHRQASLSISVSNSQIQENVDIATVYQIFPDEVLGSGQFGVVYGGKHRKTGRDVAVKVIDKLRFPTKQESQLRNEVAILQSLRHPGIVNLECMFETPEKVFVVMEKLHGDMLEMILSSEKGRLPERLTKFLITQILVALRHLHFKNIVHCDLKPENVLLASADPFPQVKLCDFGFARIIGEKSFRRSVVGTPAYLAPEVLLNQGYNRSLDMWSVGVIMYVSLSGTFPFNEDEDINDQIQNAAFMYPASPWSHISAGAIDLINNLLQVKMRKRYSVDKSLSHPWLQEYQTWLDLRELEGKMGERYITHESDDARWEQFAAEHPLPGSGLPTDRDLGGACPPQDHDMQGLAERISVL

[11] = target: T3, Serine/threonine-protein kinase D2 (Homo sapiens); details: at 1 µM
[12] = target: T4, Serine/threonine-protein kinase D3 (Homo sapiens) (UniProt O94806); details: at 0.1 µM
T4 sequence (whole entry): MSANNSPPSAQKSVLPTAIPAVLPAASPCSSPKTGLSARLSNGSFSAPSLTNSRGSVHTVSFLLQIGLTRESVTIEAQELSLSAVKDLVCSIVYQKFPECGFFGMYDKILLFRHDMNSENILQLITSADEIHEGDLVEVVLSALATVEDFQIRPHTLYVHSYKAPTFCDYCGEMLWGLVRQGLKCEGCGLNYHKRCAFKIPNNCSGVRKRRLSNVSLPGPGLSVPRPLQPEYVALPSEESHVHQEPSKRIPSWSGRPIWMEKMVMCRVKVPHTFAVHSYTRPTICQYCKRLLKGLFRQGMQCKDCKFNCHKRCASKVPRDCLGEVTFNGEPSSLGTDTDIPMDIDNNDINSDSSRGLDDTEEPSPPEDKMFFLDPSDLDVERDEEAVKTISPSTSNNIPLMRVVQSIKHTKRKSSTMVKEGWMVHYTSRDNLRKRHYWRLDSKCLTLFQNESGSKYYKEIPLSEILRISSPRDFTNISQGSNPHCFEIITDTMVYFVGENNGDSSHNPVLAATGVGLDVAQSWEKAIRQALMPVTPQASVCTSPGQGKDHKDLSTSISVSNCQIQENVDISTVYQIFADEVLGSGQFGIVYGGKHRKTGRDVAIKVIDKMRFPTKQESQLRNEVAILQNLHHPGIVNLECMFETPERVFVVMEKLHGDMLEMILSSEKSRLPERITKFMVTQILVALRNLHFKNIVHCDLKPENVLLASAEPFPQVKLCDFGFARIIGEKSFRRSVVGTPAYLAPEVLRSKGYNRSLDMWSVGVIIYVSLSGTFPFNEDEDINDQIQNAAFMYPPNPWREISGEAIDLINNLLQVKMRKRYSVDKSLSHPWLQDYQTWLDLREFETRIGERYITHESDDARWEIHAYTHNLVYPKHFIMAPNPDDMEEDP

[13] = target: T4, Serine/threonine-protein kinase D3 (Homo sapiens); details: at 1 µM
[14] = target: T5, cGMP-dependent protein kinase 1 (Homo sapiens) (UniProt Q13976); details: at 0.1 µM
T5 sequence (whole entry): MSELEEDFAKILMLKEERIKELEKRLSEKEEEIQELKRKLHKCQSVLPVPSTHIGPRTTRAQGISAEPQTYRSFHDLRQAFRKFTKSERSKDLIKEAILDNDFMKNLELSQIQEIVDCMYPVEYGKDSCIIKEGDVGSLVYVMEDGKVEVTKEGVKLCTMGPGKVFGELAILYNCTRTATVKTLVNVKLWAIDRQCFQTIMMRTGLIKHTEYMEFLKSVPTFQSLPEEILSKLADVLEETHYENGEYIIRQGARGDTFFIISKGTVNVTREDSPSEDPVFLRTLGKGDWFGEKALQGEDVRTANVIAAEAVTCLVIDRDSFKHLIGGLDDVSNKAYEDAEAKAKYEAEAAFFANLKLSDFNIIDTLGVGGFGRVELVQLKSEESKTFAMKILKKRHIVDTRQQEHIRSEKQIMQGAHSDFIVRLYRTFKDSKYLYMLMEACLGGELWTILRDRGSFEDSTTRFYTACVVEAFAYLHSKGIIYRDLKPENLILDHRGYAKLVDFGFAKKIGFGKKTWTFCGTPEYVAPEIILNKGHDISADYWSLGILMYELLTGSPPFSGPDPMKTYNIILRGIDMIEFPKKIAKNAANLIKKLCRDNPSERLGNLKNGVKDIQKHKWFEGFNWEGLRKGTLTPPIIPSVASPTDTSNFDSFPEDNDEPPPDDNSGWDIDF

[15] = target: T5, cGMP-dependent protein kinase 1 (Homo sapiens); details: at 1 µM
[16] = target: T6, cGMP-dependent protein kinase 2 (Homo sapiens) (UniProt Q13237); details: at 0.1 µM
T6 sequence (whole entry): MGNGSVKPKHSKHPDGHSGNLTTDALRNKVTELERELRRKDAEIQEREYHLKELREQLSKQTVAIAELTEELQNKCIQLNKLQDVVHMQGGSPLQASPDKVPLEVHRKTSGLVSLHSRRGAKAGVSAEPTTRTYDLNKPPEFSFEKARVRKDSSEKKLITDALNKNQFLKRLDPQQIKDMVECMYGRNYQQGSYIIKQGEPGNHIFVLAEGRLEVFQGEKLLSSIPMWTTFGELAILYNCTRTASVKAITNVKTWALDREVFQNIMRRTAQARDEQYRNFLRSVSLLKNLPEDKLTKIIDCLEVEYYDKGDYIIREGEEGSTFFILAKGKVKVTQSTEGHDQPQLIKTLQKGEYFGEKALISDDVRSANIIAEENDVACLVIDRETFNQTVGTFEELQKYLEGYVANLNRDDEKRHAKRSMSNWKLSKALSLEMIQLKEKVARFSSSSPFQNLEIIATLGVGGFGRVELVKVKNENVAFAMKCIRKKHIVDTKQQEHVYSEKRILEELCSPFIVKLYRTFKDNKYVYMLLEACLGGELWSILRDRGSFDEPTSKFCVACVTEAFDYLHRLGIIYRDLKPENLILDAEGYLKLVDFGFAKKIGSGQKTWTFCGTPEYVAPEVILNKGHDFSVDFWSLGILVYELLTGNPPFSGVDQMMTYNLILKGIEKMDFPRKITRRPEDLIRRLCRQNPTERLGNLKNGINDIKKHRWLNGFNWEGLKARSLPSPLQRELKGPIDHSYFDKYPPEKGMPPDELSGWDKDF

[17] = target: T6, cGMP-dependent protein kinase 2 (Homo sapiens); details: at 1 µM
[18] = target: T7, cAMP-dependent protein kinase catalytic subunit PRKX (Homo sapiens) (UniProt P51817); details: at 0.1 µM
T7 sequence (whole entry): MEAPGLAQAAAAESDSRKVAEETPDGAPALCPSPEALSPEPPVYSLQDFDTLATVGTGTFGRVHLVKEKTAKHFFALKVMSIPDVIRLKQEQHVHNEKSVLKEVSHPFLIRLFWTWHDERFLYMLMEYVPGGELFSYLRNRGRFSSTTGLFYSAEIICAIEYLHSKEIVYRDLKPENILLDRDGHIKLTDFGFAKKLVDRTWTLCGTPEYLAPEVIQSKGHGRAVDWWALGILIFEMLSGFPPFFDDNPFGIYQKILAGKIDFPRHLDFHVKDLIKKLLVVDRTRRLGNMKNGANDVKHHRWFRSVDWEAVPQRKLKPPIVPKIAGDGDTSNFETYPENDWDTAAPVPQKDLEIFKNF

[19] = target: T7, cAMP-dependent protein kinase catalytic subunit PRKX (Homo sapiens); details: at 1 µM
[20] = target: Rho-associated protein kinase 1 (Homo sapiens) (UniProt Q13464); details: at 0.1 µM;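 further: values are mean percent inhibition of ROCK1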
Chain of Rho-associated protein kinase 1 (Homo sapiens) (Q13464 2-1354 limits assumed): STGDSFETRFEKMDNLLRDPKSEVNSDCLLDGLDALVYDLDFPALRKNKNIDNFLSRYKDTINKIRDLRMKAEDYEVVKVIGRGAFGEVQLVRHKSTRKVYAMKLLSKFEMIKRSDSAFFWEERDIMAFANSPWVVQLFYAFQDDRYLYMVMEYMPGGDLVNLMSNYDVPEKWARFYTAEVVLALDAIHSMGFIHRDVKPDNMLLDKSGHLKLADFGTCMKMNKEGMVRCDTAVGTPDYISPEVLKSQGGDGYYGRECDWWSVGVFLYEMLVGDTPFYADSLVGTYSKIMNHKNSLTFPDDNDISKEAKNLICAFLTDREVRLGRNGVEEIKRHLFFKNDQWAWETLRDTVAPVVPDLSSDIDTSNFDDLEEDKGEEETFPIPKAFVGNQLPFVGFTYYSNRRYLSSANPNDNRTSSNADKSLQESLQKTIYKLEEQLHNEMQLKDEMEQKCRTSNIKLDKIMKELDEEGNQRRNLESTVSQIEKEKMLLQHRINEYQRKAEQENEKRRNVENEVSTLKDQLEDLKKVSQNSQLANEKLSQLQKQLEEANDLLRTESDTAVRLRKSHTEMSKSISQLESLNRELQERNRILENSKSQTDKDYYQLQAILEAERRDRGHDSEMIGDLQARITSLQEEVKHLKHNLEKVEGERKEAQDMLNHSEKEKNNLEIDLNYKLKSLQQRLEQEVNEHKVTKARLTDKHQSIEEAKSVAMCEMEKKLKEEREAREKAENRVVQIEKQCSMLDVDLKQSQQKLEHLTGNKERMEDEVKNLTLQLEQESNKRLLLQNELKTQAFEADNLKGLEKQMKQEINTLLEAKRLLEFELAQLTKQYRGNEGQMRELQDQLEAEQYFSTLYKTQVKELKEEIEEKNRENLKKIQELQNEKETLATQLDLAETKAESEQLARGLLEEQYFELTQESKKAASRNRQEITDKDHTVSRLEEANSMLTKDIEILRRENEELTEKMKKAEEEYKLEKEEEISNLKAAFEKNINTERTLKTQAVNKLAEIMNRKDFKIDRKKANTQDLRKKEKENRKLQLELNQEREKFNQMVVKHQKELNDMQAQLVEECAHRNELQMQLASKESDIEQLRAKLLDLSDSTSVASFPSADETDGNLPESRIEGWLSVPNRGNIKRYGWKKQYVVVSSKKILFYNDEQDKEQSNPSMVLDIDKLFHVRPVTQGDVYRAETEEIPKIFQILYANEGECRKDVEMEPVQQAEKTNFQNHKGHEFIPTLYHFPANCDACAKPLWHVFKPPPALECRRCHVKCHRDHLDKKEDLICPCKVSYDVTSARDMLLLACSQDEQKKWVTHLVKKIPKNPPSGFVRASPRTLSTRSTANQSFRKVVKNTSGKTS

Chain of Protein kinase C theta type (Homo sapiens) (Q04759 whole entry, looked up): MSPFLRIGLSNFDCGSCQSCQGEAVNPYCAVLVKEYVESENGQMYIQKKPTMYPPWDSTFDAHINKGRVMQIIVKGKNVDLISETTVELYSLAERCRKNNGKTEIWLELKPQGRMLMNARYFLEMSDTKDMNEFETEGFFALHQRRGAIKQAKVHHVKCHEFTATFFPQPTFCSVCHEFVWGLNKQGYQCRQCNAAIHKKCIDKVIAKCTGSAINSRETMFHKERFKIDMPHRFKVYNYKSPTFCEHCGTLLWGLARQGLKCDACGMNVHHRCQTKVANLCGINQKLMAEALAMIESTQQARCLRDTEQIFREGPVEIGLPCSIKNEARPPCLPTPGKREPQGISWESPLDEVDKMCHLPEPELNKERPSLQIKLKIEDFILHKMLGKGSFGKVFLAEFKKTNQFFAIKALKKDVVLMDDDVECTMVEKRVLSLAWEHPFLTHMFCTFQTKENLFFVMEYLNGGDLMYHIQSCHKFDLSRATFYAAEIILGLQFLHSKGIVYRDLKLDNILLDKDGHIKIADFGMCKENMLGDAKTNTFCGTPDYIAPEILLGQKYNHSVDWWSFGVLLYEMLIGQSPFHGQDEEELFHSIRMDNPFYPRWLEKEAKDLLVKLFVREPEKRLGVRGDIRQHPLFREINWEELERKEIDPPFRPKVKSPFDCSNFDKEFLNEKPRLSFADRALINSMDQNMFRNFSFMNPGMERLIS
Chain of Protein kinase C beta type (Homo sapiens) (P05771 2-671 limits assumed): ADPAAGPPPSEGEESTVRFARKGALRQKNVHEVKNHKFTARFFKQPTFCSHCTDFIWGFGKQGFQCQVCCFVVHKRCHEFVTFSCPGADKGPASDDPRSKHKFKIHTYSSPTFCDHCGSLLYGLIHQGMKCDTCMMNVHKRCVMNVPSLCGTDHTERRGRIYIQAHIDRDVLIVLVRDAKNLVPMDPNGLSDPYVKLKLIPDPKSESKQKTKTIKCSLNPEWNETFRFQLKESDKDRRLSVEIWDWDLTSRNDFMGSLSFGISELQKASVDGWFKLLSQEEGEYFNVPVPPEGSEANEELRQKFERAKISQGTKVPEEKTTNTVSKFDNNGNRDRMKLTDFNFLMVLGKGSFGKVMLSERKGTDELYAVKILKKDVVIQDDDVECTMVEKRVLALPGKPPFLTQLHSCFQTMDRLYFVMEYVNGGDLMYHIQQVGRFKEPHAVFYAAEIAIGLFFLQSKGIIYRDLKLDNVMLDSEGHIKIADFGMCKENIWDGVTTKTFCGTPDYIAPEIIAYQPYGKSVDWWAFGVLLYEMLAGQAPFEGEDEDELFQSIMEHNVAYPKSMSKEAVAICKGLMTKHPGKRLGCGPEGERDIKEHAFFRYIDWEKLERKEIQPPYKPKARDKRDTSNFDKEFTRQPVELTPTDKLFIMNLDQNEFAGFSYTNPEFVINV

| SMILES | inhibition [1] [%] | inhibition [2] [%] | inhibition [3] [%] | inhibition [4] [%] | inhibition [5] [%] | inhibition [6] [%] | inhibition [7] [%] | inhibition [8] [%] | inhibition [9] [%] | inhibition [10] [%] | inhibition [11] [%] | inhibition [12] [%] | inhibition [13] [%] | inhibition [14] [%] | inhibition [15] [%] | inhibition [16] [%] | inhibition [17] [%] | inhibition [18] [%] | inhibition [19] [%] | inhibition [20] [%] |
| --- | --- | --- | --- | --- | --- | --- | --- | --- | --- | --- | --- | --- | --- | --- | --- | --- | --- | --- | --- | --- |
| c1ccc(Oc2ccc(Nc3ncc(-c4ccccc4)o3)cc2)cc1 | 3.46 | 1.87 | 0.57 | 1.08 | 0.33 | 0.45 | 1.67 | 2.12 | 4.49 | 1.43 | 3.8 | 2.14 | 3.61 | 2.21 | 3.15 | 1.21 | 3.1 | 2.99 | 6.18 | 3.48 |
| Nc1nccc(-c2c(-c3ccc(F)cc3)ncn2C2CCC(O)CC2)n1 (stereo not given) | 2.37 | 1.25 | 0.01 | -0.81 | 0.4 | 1.56 | 16.3 | 0.14 | 18.5 | 0.03 | 23.3 | -0.31 | 19.4 | -1.29 | 0.27 | -0.66 | -0.24 | -0.76 | -0.96 | 0.4 |
| CCS(=O)(=O)c1ccc(OC)c(Nc2ncc(-c3cccc(-c4ccccc4F)c3)o2)c1 | 0.81 | 1.05 | 3.5 | -0.12 | 2.52 | -0.13 | 1.06 | 1.19 | 1.23 | 1.33 | 1.19 | 1.19 | 1.54 | 0.11 | 3.03 | 1.57 | 2.1 | 0.93 | 0.98 | -2.02 |
